Source: the supplement of paper PMC6555819

test system: LXRb homodimer (NR concentration 270 nM); test: PBM binding z-score (relative to random genomic background probes); higher = stronger binding; sequences stand for … in GC…GCGATTGACAGCGTAGAATGAAGG
Procedure, shortened: (§1)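 Binding buffer was PBS pH 7.4 with 2% milk, 0.02% Triton X-100, 1 mM DTT, 0.2 mg/mL BSA and 0.4 mg/ml salmon testes DNA. In it, ligand-free nuclear receptor dimers were incubated 1 h on custom Agilent 4×180K protein-binding microarrays carrying double-stranded probes. Antibodies against each partner (one per run) detected binding, and z-scores were calculated against random background probes after regression normalization of scanned fluorescence.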

Sequence	PBM binding z-score
CTCCAAAGGTCGTGCTCAGGTGAGTATACCAAAC	0.361
TAGCCAAGGTCATGGGCCAGTATACCACGCGAAC	0.229
CGAACTACGTCAGAACAGGACAGTGAAGGATGAT	-0.438
ATATGTTGGTTATCGGGTCATTCAGTTTGCGCAT	1.77
ACAGACAGGTTATGAAGGTAACTCAGGCTATCAT	0.2
CCGACTGGGGCAGAAAGGATACCATACCATCCGG	-1.2
TCACGGAGGACACGAAAGGTCAGAGCTCGACATC	-0.784
TGTCAAAGTTCAAAGGCAACGTAAGTATCCACAC	1.39
CCTCGCAGGCCAATCTGGGTCACTCAAGGCTTGA	-0.638
GCGACTGGGGCATCAGCAGGTTACCATTACTTAA	-1.11
TAGCCTAGGTCATGGGCCAGTATCCCACGCGAAC	-0.295
TCATATAGGTAAAAGGTGAAATTCGGTGTGGTAA	0.332
CCTATTAGATGACCATAAGGGCAACCGAAGCTCG	0.565
AGAACGAGGGCACGCTGAGTTGGTAGCAGAGTAG	-0.719
AGCACGAGGGCAATGAGTTGATAGCACGGGTGGC	-0.733
CCGACTGGGGCATAAAGTTACCATAAGCCAGCCC	-1.15
CGAACTAGGTCATCCAGGACAGTAAATACATTGA	0.21
ATCTCTAGGTGAAGATAGTTCAGTGAATGCAAAT	0.00986
ACTATTAGTTGACTTGGGGCAACCGATACGACGC	1.05
TAGCTTAGGTCATTGGGCCAGTATAGTACGCATC	0.994

Sequence	PBM binding z-score
AGAATGCGGTTATTAAGATCAGGGAATTGCGGTC	-0.728
TCTTGTAGATAAGCAGGTTAAGAAAGCTGGCCAA	-0.669
GCATATAGGTAATACAAGGTGAAAGTTCGATTGT	-0.201
GATACAGGGTCAAGGCCAGACTACGCGTATTGAT	-0.0563
TCGGCTAGGTCAGTTGGTCAGCTAACGAGCTGCC	-0.753
AGTAAAAGTTCAGGACGAGGTAACGTAAAGCACG	0.493
AGAACGAGGGCAATGAGTTGATAACACGGGTGGC	-0.584
TGAATGAGGTTATAAGCTCAGGGAACGTTGCAAA	-0.391
TCTATTAGTTGATTAGGGCATCCGAAACAGCGGA	0.553
ATATGTAGGTTAAGGGTAATTCAGGTTGGTTCGC	0.767
CAAACTAGGTCACAGAGGTCAAATTCCGTGCGTA	3.6
CGAACGAGGGCATGAGTGGATAGCAAATGCCGAT	-0.983
CCGAGTAGGTTATGGGGCATTCCGGCAACGGTGA	-0.279
CGTCCCAGGTCATAGGAGGTCAGTGAAGACAGAT	0.872
TTACCAAGTTGAAGGTCGTTGATCCCTCTGTAGA	-0.05
GCACCAAGGTGAATAGGTCGTTGATGAGTAGGCG	-0.835
ATCGAAAGGTCGTGAGGTGAGTAGACAGAAAGGC	0.701
CGAACTAGGTGATCCAGGACAGTGAATACATTGA	-0.452
TCTTGTAGATTAACAGGAGGTTAAGAAAGATCGA	-0.0109
AGAATGAGGTTATTAATATCAGGGAATTGCGGTC	-0.0827

test system: PPARa:RXRa (NR concentration 270 nM, RXRa partner concentration 90 nM); test: as above
Procedure, shortened: as §1

Sequence	PBM binding z-score
CTCCAAAGGTCGTGCTCAGGTGAGTATACCAAAC	5.08
TAGCCAAGGTCATGGGCCAGTATACCACGCGAAC	6.11
CGAACTACGTCAGAACAGGACAGTGAAGGATGAT	-0.716
ATATGTTGGTTATCGGGTCATTCAGTTTGCGCAT	2.86
ACAGACAGGTTATGAAGGTAACTCAGGCTATCAT	1.21
CCGACTGGGGCAGAAAGGATACCATACCATCCGG	-0.597
TCACGGAGGACACGAAAGGTCAGAGCTCGACATC	3.5
TGTCAAAGTTCAAAGGCAACGTAAGTATCCACAC	5.04
CCTCGCAGGCCAATCTGGGTCACTCAAGGCTTGA	3
GCGACTGGGGCATCAGCAGGTTACCATTACTTAA	0.893
TAGCCTAGGTCATGGGCCAGTATCCCACGCGAAC	4.04
TCATATAGGTAAAAGGTGAAATTCGGTGTGGTAA	5.49
CCTATTAGATGACCATAAGGGCAACCGAAGCTCG	0.419
AGAACGAGGGCACGCTGAGTTGGTAGCAGAGTAG	1.87
AGCACGAGGGCAATGAGTTGATAGCACGGGTGGC	0.58
CCGACTGGGGCATAAAGTTACCATAAGCCAGCCC	0.0732
CGAACTAGGTCATCCAGGACAGTAAATACATTGA	4.68
ATCTCTAGGTGAAGATAGTTCAGTGAATGCAAAT	1.69
ACTATTAGTTGACTTGGGGCAACCGATACGACGC	-0.000395
TAGCTTAGGTCATTGGGCCAGTATAGTACGCATC	4.09

Sequence	PBM binding z-score
AGAATGCGGTTATTAAGATCAGGGAATTGCGGTC	-0.484
TCTTGTAGATAAGCAGGTTAAGAAAGCTGGCCAA	0.533
GCATATAGGTAATACAAGGTGAAAGTTCGATTGT	2.67
GATACAGGGTCAAGGCCAGACTACGCGTATTGAT	5.69
TCGGCTAGGTCAGTTGGTCAGCTAACGAGCTGCC	1.48
AGTAAAAGTTCAGGACGAGGTAACGTAAAGCACG	2.63
AGAACGAGGGCAATGAGTTGATAACACGGGTGGC	1.28
TGAATGAGGTTATAAGCTCAGGGAACGTTGCAAA	2.67
TCTATTAGTTGATTAGGGCATCCGAAACAGCGGA	0.769
ATATGTAGGTTAAGGGTAATTCAGGTTGGTTCGC	4.6
CAAACTAGGTCACAGAGGTCAAATTCCGTGCGTA	6.59
CGAACGAGGGCATGAGTGGATAGCAAATGCCGAT	1.22
CCGAGTAGGTTATGGGGCATTCCGGCAACGGTGA	1.97
CGTCCCAGGTCATAGGAGGTCAGTGAAGACAGAT	4.83
TTACCAAGTTGAAGGTCGTTGATCCCTCTGTAGA	1.59
GCACCAAGGTGAATAGGTCGTTGATGAGTAGGCG	2.37
ATCGAAAGGTCGTGAGGTGAGTAGACAGAAAGGC	4.93
CGAACTAGGTGATCCAGGACAGTGAATACATTGA	1.76
TCTTGTAGATTAACAGGAGGTTAAGAAAGATCGA	1.06
AGAATGAGGTTATTAATATCAGGGAATTGCGGTC	2.47
